ATXN2 expr inh – Primary qHTS for Inhibitors of ATXN expression. actives 0.72% (n = 360,000). Potency, µM (top dose mostly 57 µM), without a hit: at the highest dose activity change, negative = inhibition, hits mostly inhibitors. AID 1745845, 2022. HEK-293 ATXN2-luciferase reporter, luminescence, 24 h; further: potency means the concentration at half of the fitted maximal effect; on the % scale 0 is the no-effect control and ±100 the full control effect; nearly all actives have a fitted effect of over 55% in size
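ATXN2-luciferase reporter cells (luciferase flanked by upstream and downstream ATXN2 gene portions) were treated 24 h at 37 °C with compounds at up to 57 uM. SteadyGlo luminescence gave expression; GF-AFC fluorescence gave viability.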
HepG2 viability – qHTS for Inhibitors of TGF-b: Cytotox Counterscreen | actives 0.76% (n = 410,000) | Potency, µM (titrated, usually from 46.1 µM), for the others: at the highest dose activity change, negative = cytotoxicity, usual class: cytotoxic | HepG2 CAGA-GFP viability, ATP luminescence, 18 h | AID 588856, 2011; further: potency means the concentration at half of the fitted maximal effect
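HepG2 CAGA-GFP cells (1000/well, DMEM with 1% FBS) received compound, then TGF-beta at 500 pg/mL final, and were incubated 18 hours at 37 degrees C. Viability was read by CellTiter-Glo luminescence. Media-only wells were set as complete cell-killing and DMSO as no toxicity.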
TGFb SMAD3 inh – qHTS for Inhibitors of TGF-b. actives 1.2% (n = 410,000). HepG2 CAGA-GFP TGF-b/SMAD3 reporter, GFP fluorescence, 18 h; TGF-beta stimulated, 500 pg/mL final. Potency, µM (top dose mostly 46.1 µM), for the others: at the top dose activity, negative = inhibition, usual class: inhibitors. AID 588855, 2011; further: potency means the concentration at half of the fitted maximal effect; on the % scale 0 is the no-effect control and ±100 the full control effect; nearly all actives have a fitted effect of over 65% in size
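TGF-beta reporter screen: HEPG2 CAGA-GFP, 1% FBS, 500 pg/mL TGF-beta final, 18 h; per-cell GFP summed per well; curves fitted and categorized by class.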
IL1B secr inh – qHTS for Inhibitors of Inflammasome Signaling: IL-1-beta AlphaLISA Primary Screen; THP-1 LPS/ATP IL-1B secretion, AlphaLISA, 16 h; hits give low values; activity change, % at 57.5 µM; actives 4.7% (n = 360,000); in the data active means activity change below about -50%; inconclusive means mostly about -30% to -49%; further: on the % scale 0 is the no-effect control and ±100 the full control effect
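THP-1 cells pretreated 1 hr with compounds (up to 57.5 uM final), then stimulated with LPS (250 ng/mL final) plus ATP (1.25 mM final); secreted IL-1B measured by AlphaLISA after 16 hr, decreased signal indicating inhibition.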
S2 tox – Viability Counterscreen for Primary qHTS for Inhibitors of ATXN expression. S2 cells (HEK-293 line with an ATXN2-luciferase reporter) viability, CellTiter-Fluor protease fluorescence, 24 h. Potency, µM (series often up to 56.7 µM), actives largely listed as cytotoxic. actives 0.49% (n = 400,000). AID 651635, 2014; further: potency means the concentration at half of the fitted maximal effect; nearly all actives have a fitted effect of over 40% in size
Active calls of the source: *; i = inactive; ? = inconclusive; · = no result shown; [ ] = another dose, or the depositor's remark. Most compounds without a hit are left out; they make up all but 5.7% or so of the library. Unless noted, the call rests on the fitted dose curve; in most records, active means well fitted curve in the direction sought with a large enough effect; inconclusive means small, poorly fitted or top-dose-only effect, or another doubt; inactive means no such curve, though single readings can be large; an effect the other way counts as inactive or inconclusive.

SMILES	ATXN2 expr inh	HepG2 viability	TGFb SMAD3 inh	IL1B secr inh	S2 tox
CCc1cc(C(=O)N2CCCC(C(=O)c3ccc(Oc4ccccc4)cc3)C2)n(C)n1 (stereo unspecified)	-30.0%	-22.7%	?	-60.7*	i
CCOC(=O)c1ccc(Nc2c(-c3ccc(N(C)C)cc3)nc3nc[nH]n23)cc1	2.5%	-19.4%	4.9%	·	i
CCc1nc(SC)ncc1C(=O)N1CCN(c2cc(C)ccc2C)CC1	2.0%	0.9%	?	·	i
Cc1cc(I)ccc1Nc1nc(NCCN2CCOCC2)nc(N2CCOCC2)n1	·	-45.1%	-7.2%	·	·
CCc1ccc(NS(=O)(=O)c2cc(-c3cnc(C4CC4)o3)ccc2C)cc1	?	-98.1%	?	·	?
CCOc1cccc(CC(=O)N2CCc3c([nH]c4ccccc34)C2c2ccccc2)c1OCC (stereo unspecified)	·	-32.4%	?	·	·
Cc1c(CCNC(=O)c2ccc(Br)o2)sc2nc(-c3ccc(F)cc3)nn12	·	-41.1%	?	·	·
CCc1ccccc1-n1nnc(-c2nsc(NC(=O)c3ccc(C)c(C)c3)n2)c1C	·	-39.8%	10µM*	·	·
Clc1ccc(OCCCNCc2ccccc2)c(Br)c1	?	-105.1%	?	·	·
CC1=C(C(=O)Nc2ccccc2)C(c2ccc(C(=O)O)cc2)n2nc(SCC(=O)c3ccc(C)cc3)nc2N1 (stereo unspecified)	-2.5%	-2.6%	-2.4%	·	i
COc1cc(Nc2ncc3c(n2)CCN(Cc2cc(F)cc(F)c2)C3)cc(OC)c1	?	-36.7%	-27.4%	·	?
CC(=O)N(CC(=O)N(C)C)c1ccccc1	-1.0%	·	·	·	i
CC12CCC=CC1C(c1ccc(C(F)(F)F)cc1)N(Cc1ccccc1)C2=O (stereo unspecified)	·	1.2%	-7.6%	·	·
Cn1cc([N+](=O)[O-])c(C(=O)Nc2ccc(Br)cn2)n1	18.7%	-31.5%	?	-86.9*	i
Cc1ccc(/C=C2\SC(=S)N(c3c(C)n(C)n(-c4ccccc4)c3=O)C2=O)cc1	-0.4%	-33.1%	23.0%	-80.5*	?
CCOc1ccc(N2CC(NC(=O)C3CCCCC3)CC2=O)cc1 (stereo unspecified)	·	-0.5%	-23.9%	·	·
Cc1ccc(C)c(NC(=S)NCCc2c[nH]c3ccccc23)c1	-33.4%	-16.5%	?	-57.9*	i
C#CCN(C[C@@H]1[C@@H](OC(=O)NC2CCCC2)[C@@H](OC(=O)NC2CCCC2)Cn2c(=O)ccc(=O)n21)S(=O)(=O)c1ccc(C)cc1	?	-84.2%	?	-0.4	11.2µM*
COc1ccc(Cl)cc1N1CCN(CCNC(=O)Nc2ccccc2C)CC1	?	-48.0%	?	-76.8*	?
CN(Cc1ccccc1)C(=O)c1ccc(Cl)c([N+](=O)[O-])c1	-5.4%	-8.3%	-10.6%	-89.9*	i
CNc1oc(-c2ccccc2Cl)nc1P(=O)(c1ccccc1)c1ccccc1	-10.3%	1.5%	?	-78.5*	i
Cc1c(NC(=O)c2cc3c(s2)-c2ccccc2OC3)cccc1[N+](=O)[O-]	-36.5%	-32.1%	?	-73.4*	i
CCn1c(CN2CCOCC2)nc2cc(NC(=O)c3cc(OC)c(OC)c(OC)c3)ccc21	7.6%	-14.6%	-14.1%	·	i
COc1ccc(CNC(=O)O[C@@H]2C[C@H]3C(=O)N(c4ccccc4)C(=O)[C@H]3[C@@]3(CN(S(=O)(=O)c4ccc(C)cc4)C[C@H]3C)[C@@H]2O)cc1OC	-33.9%	-12.7%	?	-64.2*	i
Cc1cc(=O)[nH]c(N/N=C/c2ccccn2)n1	?	-10.6%	?	89.1	i
CC(C)n1c(=N)c(C(=O)NC2CCCCC2)cc2c(=O)n3ccccc3nc21	5.8%	6.6%	-12.7%	·	i
CCCCC[C@H](C)N1C[C@@H](COCc2ccccc2)Oc2cc(N3CC[C@H](N(C)C)C3)ccc2S1(=O)=O	?	·	·	-50.1*	?
COc1ccccc1-c1nnc(SC2CCc3ccccc3NC2=O)s1 (stereo unspecified)	11.4%	1.4%	12.6µM*	-13.0	i
Cc1cccc(N=C2NN=C(c3c(C)[nH]c4ccccc34)CS2)c1	28.2µM*	-101.1%	0.0%	?	?
